Laboratory results: PubChem BioAssay (NCI)
Compounds without any hit were thinned out: in the full panel of roughly 79,000, 15% have a hit. Unmarked numbers belong to inactive results. The source made the active and inactive calls. No stated cut-off is given here; in the data, active means growth inhibition above about 70%; inactive means the rest.

How the values were obtained:
[1] = NCI Yeast Anticancer Drug Screen. Data for the rad50 strain (AID 155);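 further: 0% = growth of vehicle-only cultures of the same strain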; details: S. cerevisiae rad50 strain growth inhibition, active compounds read high
In short: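 DNA repair mutant yeast, compound exposure, growth read-out; inhibition is taken relative to vehicle.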

[2] = NCI Yeast Anticancer Drug Screen. Data for the mec2-1 strain (AID 157); details: S. cerevisiae mec2-1 strain, active compounds read high
In short: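 mec2-1 yeast strain, carrying an alteration in DNA damage repair or cell cycle control, was exposed to compounds; growth inhibition was measured relative to vehicle-treated controls.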

[3] = NCI Yeast Anticancer Drug Screen. Data for the sgs1 mgt1 strain (AID 161);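 further: 0% = growth of cultures given vehicle only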; details: S. cerevisiae sgs1 mgt1 strain, active compounds read high
In short: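 Growth of a repair-deficient yeast mutant was monitored after compound treatment and expressed as inhibition relative to vehicle-treated cultures.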

[4] = NCI Yeast Anticancer Drug Screen. Data for the cln2 rad14 strain (AID 165);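 further: 0% = growth equal to vehicle treated cultures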; details: S. cerevisiae cln2 rad14 strain, active compounds read high
In short: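 Yeast carrying cln2 and rad14 alterations (cell cycle control and DNA damage repair) were exposed to compounds. Growth inhibition was measured against vehicle-treated controls.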

[5] = NCI Yeast Anticancer Drug Screen. Data for the bub3 strain (AID 167); details: S. cerevisiae bub3 mutant strain, active compounds read high
In short: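 In this screen, a yeast mutant lacking normal mitotic checkpoint function is challenged with compound. Relative growth versus vehicle gives the inhibition value.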

[6] = NCI Yeast Anticancer Drug Screen. Data for the mlh1 rad18 strain (AID 175); details: S. cerevisiae mlh1 rad18 strain growth inhibition, active compounds read high
In short: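 Growth inhibition of the yeast strain was measured after compound exposure and expressed relative to vehicle-treated controls. The strain carries defined defects in DNA damage repair.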

[7] = at 5.0 µM (retest, dose inferred, filed as 0.5)
[8] = at 50.0 µM (retest, dose inferred, filed as 5.0)

Row | SMILES | growth inhibition [1, 7] | growth inhibition [1, 8] | growth inhibition ([1]; at 50.0 µM) | growth inhibition [2, 7] | growth inhibition [2, 8] | growth inhibition ([2]; at 50.0 µM) | growth inhibition [3, 7] | growth inhibition [3, 8] | growth inhibition ([3]; at 50.0 µM) | growth inhibition [4, 7] | growth inhibition [4, 8] | growth inhibition ([4]; at 50.0 µM) | growth inhibition [5, 7] | growth inhibition [5, 8] | growth inhibition ([5]; at 50.0 µM) | growth inhibition [6, 7] | growth inhibition [6, 8] | growth inhibition ([6]; at 50.0 µM)
1 | C=C1C(=O)OC(CCCCCCCCCCCCC)C1C(=O)O (stereo not given) | 69% | 89% (active) | 84% (active) | 93% (active) | 89% (active) | 89.5% (active) | 71% (active) | 84% (active) | 76.3% (active) | 63% | 85% (active) | 85% (active) | 86% (active) | 90% (active) | 86.5% (active) | 86% (active) | 89% (active) | 80.8% (active)
2 | Cc1[nH]c2c(C)c3c([nH]c4ccc(Cl)cc43)c(C)c2c(=O)c1C | -8% | 12% | 61.1% | -24% | 0% | 14.2% | -14% | 3% | 23.9% | -17% | 6% | 13.7% | -10% | -3% | 8.65% | -19% | -2% | 39.1%
3 | COC12C=CC(CC1)c1c2c(O)c2ncccc2c1O (stereo not given) | -4% | 67% | 78.6% (active) | -3% | 40% | 34.9% | -5% | 47% | 72.5% (active) | -4% | 23% | 21.9% | 3% | 77% (active) | 90.3% (active) | -6% | 52% | 48.3%
4 | C[C@H](CCC(=O)O)[C@H]1CC[C@H]2[C@@H]3CC[C@@H]4C[C@H](O)CC[C@]4(C)[C@H]3C[C@H](O)[C@]12C | -14% | 95% (active) | 99.2% (active) | 1% | 98% (active) | 98.8% (active) | -1% | 97% (active) | 99.3% (active) | -34% | 98% (active) | 99.3% (active) | -16% | 99% (active) | 98.8% (active) | -11% | 98% (active) | 99% (active)
5 | Clc1ccc(CN2COc3c(ccc4cccnc34)C2)cc1 | 1% | 36% | 97.1% (active) | -2% | 65% | 64.5% | -1% | 97% (active) | 99.4% (active) | 1% | 97% (active) | 77.5% (active) | -4% | 85% (active) | 77.5% (active) | 2% | 95% (active) | 93% (active)
6 | COc1ccc(-n2cc(-c3ccc(Cl)cc3)c3c(N)ncnc32)cc1 | 20% | 99% (active) | 95.6% (active) | 23% | 99% (active) | 94.6% (active) | 63% | 99% (active) | 98.2% (active) | 13% | 25% | 87.1% (active) | 0% | 3% | 91% (active) | 20% | 99% (active) | 88% (active)
7 | O=C(Nc1cccc2ccccc12)OCC1CCc2ccccc2C1 (stereo not given) | -1% | 6% | 12.9% | -6% | 2% | 22.6% | -4% | 17% | 54.2% | -8% | -9% | 9.25% | -2% | 29% | 72.2% (active) | -5% | 27% | 31.1%
8 | CC1=NN(c2ccccc2)C(=O)C12[C@H](c1ccccc1)C2(C#N)C#N (stereo not given in full) | 34% | 92% (active) | 84% (active) | 37% | 78% (active) | 54% | 46% | 96% (active) | 87.3% (active) | 25% | 74% (active) | 66.4% | 41% | 81% (active) | 77.6% (active) | 41% | 87% (active) | 75.8% (active)
9 | CCCCCN(CCCCC)C(=S)Nc1ccccc1 | -36% | 67% | 84.9% (active) | -5% | 85% (active) | 80.5% (active) | -19% | 83% (active) | 77% (active) | -22% | 74% (active) | 80.9% (active) | 1% | 94% (active) | 87.8% (active) | -4% | 90% (active) | 89.4% (active)
10 | CC(C)C1=CC23CCC4C(C)(C(=O)O)CCCC4(C)C2CC1C(C(=O)O)C3C(=O)O (stereo not given) | 80% (active) | 99% (active) | 98.4% (active) | 89% (active) | 99% (active) | 98.1% (active) | 52% | 98% (active) | 94.9% (active) | 86% (active) | 99% (active) | 98% (active) | 84% (active) | 99% (active) | 97.6% (active) | 88% (active) | 98% (active) | 96% (active)
11 | CCNC(=O)NNc1ncnc2c1c(-c1ccc(Cl)cc1)cn2-c1ccc(C)cc1 | -10% | 98% (active) | 96.7% (active) | -11% | 98% (active) | 97.7% (active) | 5% | 99% (active) | 98.3% (active) | 7% | 97% (active) | 96.5% (active) | 0% | 97% (active) | 40% | -17% | 98% (active) | 97.2% (active)
12 | CCC(C)COC(=O)c1ccc([N+](=O)[O-])cc1 (stereo not given) | -4% | 10% | 50% | -4% | 2% | 16.4% | -1% | 7% | 72.8% (active) | -3% | -9% | -2.15% | -6% | -6% | 80.2% (active) | -4% | 5% | 89.3% (active)
13 | N#CC(CC(Br)CBr)(c1ccccc1)c1ccccc1 (stereo not given) | 8% | 11% | 45.9% | 8% | 24% | 40.1% | 11% | 29% | 56% | 10% | -2% | 36.2% | 9% | 11% | 33.3% | 16% | 51% | 75.5% (active)
14 | CCCCCCCCCCCC(=O)N(CC)CC | -3% | 99% (active) | 99.8% (active) | 1% | 99% (active) | 99.9% (active) | -4% | 100% (active) | 99.8% (active) | -1% | 99% (active) | 99% (active) | 2% | 100% (active) | 99.7% (active) | 14% | 99% (active) | 99.8% (active)
15 | N#C/C(=C\NC(=S)C(N)=S)c1nc2ccccc2s1 | 21% | 97% (active) | 88.1% (active) | 28% | 99% (active) | 90.2% (active) | 7% | 97% (active) | 89.2% (active) | 30% | 97% (active) | 86.9% (active) | 22% | 98% (active) | 87.8% (active) | 52% | 97% (active) | 85.5% (active)
16 | COC(=O)c1cc(/C=C/c2ccccc2)on1 | -3% | 3% | -3.75% | 5% | 1% | 0.55% | 2% | 8% | 10.5% | -4% | -14% | 82.2% (active) | 6% | 14% | 2.75% | -3% | 2% | -9.55%
17 | CC#CCCCCOC(=O)c1cc([N+](=O)[O-])cc([N+](=O)[O-])c1 | 97% (active) | 99% (active) | 99.5% (active) | 99% (active) | 100% (active) | 99.6% (active) | 98% (active) | 99% (active) | 99.6% (active) | 90% (active) | 99% (active) | 99.4% (active) | 98% (active) | 99% (active) | 99.7% (active) | 98% (active) | 99% (active) | 99.4% (active)
18 | CCCCc1[nH]ccc2c(C)c3nc4ccccc4c3cc12 | 6% | 93% (active) | 96.8% (active) | -8% | 96% (active) | 91.2% (active) | -14% | 96% (active) | 97.5% (active) | 2% | 95% (active) | 92.1% (active) | 0% | 94% (active) | 88.7% (active) | 21% | 95% (active) | 98.4% (active)
19 | Clc1ccc(C2=C(c3ccccc3)C(c3ccc(Cl)cc3)N3C(=N[C@H]4CCCC[C@@H]43)N2)cc1 (stereo not given in full) | 4% | 15% | 88.2% (active) | 9% | 7% | 88.4% (active) | -14% | -27% | 89.3% (active) | -1% | -5% | 90% (active) | -1% | -1% | 87.7% (active) | 7% | 7% | 91.5% (active)
20 | CC[C@H](CC[C@@H](C)C1CC[C@H]2[C@@H]3CCC4=CC(=O)CC[C@]4(C)[C@H]3CC[C@]12C)C(C)C (stereo not given in full) | -4% | 18% | 50.9% | -8% | 65% | 35.7% | -8% | 68% | 76% (active) | -6% | 28% | 63.3% | -10% | 29% | 30.6% | 20% | 83% (active) | 36%
